Assay results from PubChem BioAssay AID720511 (Broad Institute, 2013).
Among all 350,000 compounds or so, about 1,300 (0.37%) were called active.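 How the source made its calls: active means mean added fluorescence quench of at least 8% versus neutral control, with both replicates also reaching 8%; inconclusive means only one of the mean or replicate conditions met; inactive means mean below 8% and not both replicates reaching 8%.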 The entries come from a sample that favours actives as a whole.

assay: F508del CFTR correction, initial screen, CFBE line, single point (AID 720511); conditions: CFBE cells, YFP halide quenching, at 7.58 µM, stronger effect = higher value, % fluorescence drop versus neutral controls, stimulated with forskolin plus potentiator P3;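 further: cells transiently co-express mutant CFTR-F508del with the halide-sensitive YFP; corrector assay measuring rescue of mutant channel to the surface after 24 h compound exposure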

Activity (quench increase), inactive:
C[C@@H]1CN([C@H](C)CO)C(=O)c2cc(NS(=O)(=O)c3ccc(Cl)cc3)ccc2O[C@@H]1CN(C)CC1CCCCC1 -0.515%
C/C=C/c1ccc2c(c1)O[C@@H](CN(C)C(=O)c1ccccn1)[C@H](C)CN([C@@H](C)CO)S2(=O)=O -2.18%
C/C=C/c1cnc2c(c1)C(=O)N([C@@H](C)CO)C[C@@H](C)[C@@H](CN(C)S(=O)(=O)c1ccccc1F)O2 -0.914%
CO[C@@H]1CN(C)C(=O)c2ccc(NS(=O)(=O)c3cccc(Cl)c3)cc2OC[C@H](C)NC[C@H]1C -1.91%
COc1cc(OC)cc(C(=O)NC(C(=O)N2CCC2)C(C)C)c1 (stereo not given) 1.12%
CCCNC(=O)[C@@H]1[C@@H](CO)[C@@H]2Cn3c(ccc(/C=C/c4ccccc4)c3=O)[C@H]1N2CCC 3.14%
O=C(COC(=O)c1ccc(F)cc1)NCC1COc2ccccc2O1 (stereo not given) -0.696%
COc1ccc2c3c([nH]c2c1)[C@H](CO)N(C(=O)C1CCOCC1)CC31CN(S(C)(=O)=O)C1 -0.365%
Cc1c(C(=O)NC(C)C2CC3CCC2C3)cccc1[N+](=O)[O-] (stereo not given) -0.675%
COc1cccc(NC(=O)COc2cc(C)cc3oc(=O)cc(C)c23)c1 2.8%
CO[C@H]1CN(C)C(=O)c2ccc(NS(=O)(=O)c3ccccc3C)cc2OC[C@H](C)NC[C@H]1C -0.483%
O=C(C[C@@H]1C=C[C@@H](NS(=O)(=O)c2ccccc2)[C@@H](CO)O1)NCc1ccccc1F -1.3%
CCOC(=O)Cc1ncccc1C(=O)Nc1ccc(OC(F)(F)F)cc1 -3.45%
COc1ccc(NC(=O)C2Cc3c(-c4ccc(Cl)cc4)ccnc3O2)cc1 (stereo not given) -2.37%
C[C@@H]1CN([C@H](C)CO)C(=O)Cc2cc(NC(=O)Nc3ccccc3)ccc2O[C@@H]1CN(C)Cc1ccc(C(F)(F)F)cc1 0.116%
COc1ccc(CNS(=O)(=O)c2ccc(-c3cnc(C4CC4)o3)cc2)cc1 -1.13%
Cc1ccc(S(=O)(=O)Nc2ccc3c(c2)C(=O)N([C@H](C)CO)C[C@@H](C)[C@H](CN(C)C(=O)Nc2ccc(C(F)(F)F)cc2)OCCCC[C@H](C)O3)cc1 -0.228%
COc1ccc(S(=O)(=O)N(C)C[C@H]2Oc3ccc(NS(=O)(=O)c4ccc(C)cc4)cc3CC(=O)N([C@@H](C)CO)C[C@@H]2C)cc1 -1.33%
O=C(c1ccccn1)N1CC[C@@H]2[C@H]1c1cc(-c3ccccc3)ccc1N[C@@H]2CO -1.72%
C[C@@H](O)C#Cc1ccc([C@@H]2[C@H]3CN(S(=O)(=O)c4ccccc4)CCCCN3[C@H]2CO)cc1 1.07%
CCCN(C)C[C@@H]1Oc2ncc(-c3ccccc3F)cc2C(=O)N([C@@H](C)CO)C[C@@H]1C -1.56%
CCc1c(C)nc2c(-c3ccccc3)c(C)nn2c1Nc1ccc(NC(C)=O)cc1 0.439%
COc1ccc(-c2c(C)cc3oc(=O)cc(-c4ccccc4)c3c2C)cc1C=O 0.386%
COc1ccc(C#Cc2ccc3c(c2)[C@]2(C(=O)N3)[C@H](C(=O)N3CCc4cc(OC)c(OC)cc4C3)[C@H]3C(=O)O[C@H](c4ccccc4)[C@H](c4ccccc4)N3[C@@H]2c2ccc(O)cc2)cc1 -2.79%
Cc1ccc(Cl)c(OCC(=O)N2CCc3ccccc3C2)c1 0.464%
CCC(=O)Nc1ccc2c(c1)C(=O)N(C)[C@@H]1CC[C@@H](CC(=O)NCc3ccccc3Cl)O[C@H]1CO2 -0.213%
CCS(=O)(=O)N1CCC2(CC1)CN[C@H](CO)c1c2c2ccc(OC)cc2n1C 0.371%
COCC(=O)Nc1ccc2c(c1)OC[C@@H](C)N(CCc1ccccc1)C[C@H](C)[C@@H](OC)CN(C)C2=O -4.64%
C[C@@H]1CCCCO[C@H](CN(C)C(=O)Nc2ccc3c(c2)OCO3)[C@@H](C)CN([C@@H](C)CO)C(=O)c2cc(NC(=O)CCC(F)(F)F)ccc2O1 2.41%
COc1ccccc1CCNC(=O)C(=O)NCCC1CCCCN1S(=O)(=O)c1cccs1 (stereo not given) 0.824%
COc1ccccc1-c1cc(NC(C)=O)c2ncc(-c3ccc(F)cc3)n2c1 3.05%
CC(C)CC#Cc1cnc2c(c1)C(=O)N([C@@H](C)CO)C[C@H](C)[C@@H](CN(C)S(=O)(=O)c1cn(C)cn1)O2 3.77%
Cn1c(Nc2cccc(Cl)c2)nc2ccccc21 0.14%
CC(=O)Nc1cccc(-c2ccnc3c2CC(C)(C(=O)NCc2ccco2)O3)c1 (stereo not given) 7.38%
Cc1noc(C)c1NC(=O)N(C)C[C@H]1OCCCC[C@@H](C)Oc2ccc(NC(=O)NC(C)C)cc2C(=O)N([C@H](C)CO)C[C@@H]1C 1.72%
NS(=O)(=O)c1ccc(NC(=S)Nc2ccc(Br)c(Cl)c2)cc1 1.17%
O=C(C1CCCC1)N1CC(=O)N2[C@H](C1)[C@@H](c1ccc(-c3ccccc3F)cc1)[C@@H]2CO -2.35%
C[C@H](CO)N1C[C@H](C)[C@H](CN(C)C(=O)Nc2ccccc2)Oc2ccc(NC(=O)C3CC3)cc2CC1=O 1.47%
COc1cc(OC)cc(C(=O)N[C@H](C(=O)NNC(=O)c2ccc(Br)cc2)C(C)C)c1 -1.77%
COc1cc(/C=N/NC(=O)c2cc(-c3ccccc3C)nc3ccccc23)cc(OC)c1O -3.23%
CS(=O)(=O)Nc1ccc2c(c1)[C@H]1C[C@H](CC(=O)NCc3ccc(Oc4ccccc4)cc3)O[C@H](CO)[C@H]1O2 4.1%

Activity (quench increase), active:
O=C(NCCC1CCCCN1S(=O)(=O)c1cccs1)C(=O)Nc1ccc(F)cc1F (stereo not given) 8.8%
O=C(Nc1ccc(OC(F)(F)F)cc1)c1ccc2c(c1)no[n+]2[O-] 14.5%
CCc1cc(-c2nnn(CCC3COCCO3)c2CC)ccc1-c1cn(Cc2ccc3ccccc3c2)nn1 (stereo not given) 8.99%
Cc1cccc(C(=O)OCC(=O)NC(C)C2CC3CCC2C3)c1O (stereo not given) 25.6%
COc1ccc(/C=C2/CCCc3ccccc3C2=O)cc1 14.3%
CCCN1[C@H](C(=O)N2CCOCC2)[C@@H](CO)[C@@H]2Cn3c(ccc(/C=C/c4ccccc4)c3=O)[C@@H]21 9.23%
Cc1c(CCC(=O)O)c(=O)oc2c(C)c(OCc3ccccc3Cl)ccc12 9.04%
CCC(=O)c1ccc(OCC(=O)OCC(=O)N2CCc3ccccc3C2)cc1 33.2%
CN1C(=O)c2cccc3c(N)ccc(c23)C1=O 23.7%
